Paper PMC7819943, “Rice protein-binding microarrays: a tool to detect cis-acting elements near promoter regions in rice”
Whole data set: some 35,000 sequences, median “fluorescence intensity (a.u.)” near 10,000, cut for the highest 2% near 52,000. Only a selection was taken, and the highest values are over-represented in it overall.

biological target: T1, OsWOX13 (Oryza sativa, UniProt Q5QMM3 1-267); experiment: protein-binding microarray (RPBM); PBS, 2% BSA, 51.3 ng/ul salmon testes DNA, 50 uM zinc acetate, 200 nM TF, 25 C, 1 h; high values mean tight binding; details: protein: recombinant; tags: N-terminal polyhistidine and DsRed monomer fusion (pET32a); label: CyDye5-dUTP incorporated in the synthesized complementary strand; 3' TTTTT single-stranded linker to array surface; dsDNA, one strand shown
T1 sequence: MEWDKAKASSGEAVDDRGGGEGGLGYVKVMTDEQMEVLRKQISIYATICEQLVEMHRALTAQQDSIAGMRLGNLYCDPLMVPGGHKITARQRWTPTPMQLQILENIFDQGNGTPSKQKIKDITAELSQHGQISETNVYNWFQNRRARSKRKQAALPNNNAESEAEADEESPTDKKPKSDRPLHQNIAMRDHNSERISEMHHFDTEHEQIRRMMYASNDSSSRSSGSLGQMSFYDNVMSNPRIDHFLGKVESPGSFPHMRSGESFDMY
How it was run: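 A custom Agilent array was converted to double-stranded form by primer extension with Cy5-dUTP and blocked with 2% BSA. Protein at 200 nM in PBS with 2% BSA, salmon testes DNA and 50 µM zinc acetate was applied for 1 h at 25 °C, followed by washing. The proteins were polyhistidine–DsRed N-terminal fusions of transcription factors, expressed in E. coli BL21-CodonPlus and Ni–NTA-purified. The binding signal is per-feature fluorescence intensity (arbitrary units) from an Axon 4000B scanner.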

Row | Sequence | binding signal
1 | ACTAATTACACAGAATGCATGTAAATTACGAGACGAATCTCGGAGTCACCTAGTGCAG | 31200 fluorescence intensity (a.u.)
2 | GATCAATCATTTGCTGAGCTCGTGAATTCTGTCTGGTTCACGGAGTCACCTAGTGCAG | 24300 fluorescence intensity (a.u.)
3 | GTCTAATTAGTCCATGATTAATTAGCCATAAGTTCTACAGCGGAGTCACCTAGTGCAG | 53100 fluorescence intensity (a.u.)
4 | TATTCTGATTGGAACTTATGAGTCTTGAATTCTTGATTCTCGGAGTCACCTAGTGCAG | 39000 fluorescence intensity (a.u.)
5 | TATTAATTGAGTGAGATTTGGGGTATTCAGTCGACTGGCACGGAGTCACCTAGTGCAG | 54900 fluorescence intensity (a.u.)
6 | GGTTGCTGATTGTATCCTTTACTACTAGATCTTGACTGAGCGGAGTCACCTAGTGCAG | 16300 fluorescence intensity (a.u.)
7 | GGCGCACTGATTGTTCATGATTGATGCAGTGATCCGGGCACGGAGTCACCTAGTGCAG | 59600 fluorescence intensity (a.u.)
8 | CCCTCCAATCAAATTAACCTCCATATCTCTAGCAATCTGCCGGAGTCACCTAGTGCAG | 29800 fluorescence intensity (a.u.)
9 | AATGGGAACTAATGGGCCGGATTGACTACTTTGCTACATTCGGAGTCACCTAGTGCAG | 3240 fluorescence intensity (a.u.)
10 | ATTAAGATTGATTAATTGTTGCTTGGTTAATAGCCACTTACGGAGTCACCTAGTGCAG | 47500 fluorescence intensity (a.u.)
11 | TAGTTAAATTTCCATTTAACTAGGGATAAATTAAATGGCTCGGAGTCACCTAGTGCAG | 20200 fluorescence intensity (a.u.)
12 | ACTTGTTGAAAATTGATTGCTTTGTTGTTGTAGTGTTTACCGGAGTCACCTAGTGCAG | 23600 fluorescence intensity (a.u.)
13 | AAACTGATTGACGGTTTTCTTTCTAAAACTGATTTTCAGGCGGAGTCACCTAGTGCAG | 43200 fluorescence intensity (a.u.)
14 | ATTTAAATGAGATGATTGATGGGGCAATTAGTACTCTAGACGGAGTCACCTAGTGCAG | 38600 fluorescence intensity (a.u.)
15 | TCTGATTTAACTGCATTGCATTTGTGTCATTGACATGTGGCGGAGTCACCTAGTGCAG | 42600 fluorescence intensity (a.u.)
16 | AATTCTAATTGGGGAGCATTTAAAGGCTGGGTTTTAGTGGCGGAGTCACCTAGTGCAG | 20100 fluorescence intensity (a.u.)
17 | TTAATTGATTTAGTTGGTGACCTTATATCTTGTTTAGATACGGAGTCACCTAGTGCAG | 60600 fluorescence intensity (a.u.)
18 | ATTTTACAGGGTGATTTGAACATACAGTAATTATGGCCAACGGAGTCACCTAGTGCAG | 6520 fluorescence intensity (a.u.)
19 | TAATTAAATTGTCATATCACTTCTTAACTTATTGGACTAACGGAGTCACCTAGTGCAG | 5280 fluorescence intensity (a.u.)
20 | TAAAACTATTTAATTACCAAACTATTCACGTGATGAGATGCGGAGTCACCTAGTGCAG | 14900 fluorescence intensity (a.u.)
21 | AATTGATGATGAAATAATGAATGATATTTGACAAGGAGCTCGGAGTCACCTAGTGCAG | 17300 fluorescence intensity (a.u.)
22 | ACTTGACAGCCCTAATTGATCTTATTACATGCAGAGGATCCGGAGTCACCTAGTGCAG | 56300 fluorescence intensity (a.u.)
23 | TATGATAAAATTGTTACATCATTTACCAGATGATTTAGAACGGAGTCACCTAGTGCAG | 7880 fluorescence intensity (a.u.)
24 | ATCCAATCATACTCCAAGATCTGAAGAGAAGGAGGGATTGCGGAGTCACCTAGTGCAG | 11900 fluorescence intensity (a.u.)

Row | Sequence | binding signal
25 | ATATAATAATAGATAGATAGATAGATAGATAGATAGATAGCGGAGTCACCTAGTGCAG | 49300 fluorescence intensity (a.u.)
26 | TGTGATTAATTGGTAATCTGCTTTTACAAGCTTCAATTGCCGGAGTCACCTAGTGCAG | 60400 fluorescence intensity (a.u.)
27 | TGGTTATTATATTGATTATAGATAATTTGAAGTTAGTAGTCGGAGTCACCTAGTGCAG | 31500 fluorescence intensity (a.u.)
28 | CTATATAAAACTGATTGATTCATATTACTACGACGTTTTACGGAGTCACCTAGTGCAG | 6690 fluorescence intensity (a.u.)
29 | CTAGATTTATAATTAAATAAATTATTATAATATATAACTCCGGAGTCACCTAGTGCAG | 42700 fluorescence intensity (a.u.)
30 | CTGGTTCTTGATTATTATTAGGATTAGTTTGTTCCTTTGTCGGAGTCACCTAGTGCAG | 16900 fluorescence intensity (a.u.)
31 | TGTAACTATTATATAAATTGGCTATTAAGTTTGACTATAGCGGAGTCACCTAGTGCAG | 17800 fluorescence intensity (a.u.)
32 | CTTTAATTTCTTCTTCTTTTCCACATATAATAATAATATACGGAGTCACCTAGTGCAG | 4030 fluorescence intensity (a.u.)
33 | CAAAATTAAACTTTAAAATTCAGACTTCAGACTCCAGTGCCGGAGTCACCTAGTGCAG | 13400 fluorescence intensity (a.u.)
34 | GTAATTAATTACTTGATTAACAATTAAATAATAATAGTTACGGAGTCACCTAGTGCAG | 33200 fluorescence intensity (a.u.)
35 | TCTTTACTTAATTAATTTGATGCATGTATGCCAGGATTTGCGGAGTCACCTAGTGCAG | 35800 fluorescence intensity (a.u.)
36 | CCCGATTGACAAGCTGACTCAGCATGGAGGGACCCACATGCGGAGTCACCTAGTGCAG | 37700 fluorescence intensity (a.u.)
37 | CTAAATTATACGGAGATGATAATGTAGTTACAGTGCAGTTCGGAGTCACCTAGTGCAG | 21900 fluorescence intensity (a.u.)
38 | AGTCAGATGCTCATAATTGAAAGAAATGCTAGGGCCTGAACGGAGTCACCTAGTGCAG | 15200 fluorescence intensity (a.u.)
39 | ATCGAATTGAGGGAGATAAATTGATCTTGTTTTAATAATTCGGAGTCACCTAGTGCAG | 3450 fluorescence intensity (a.u.)
40 | CACAGAATCCTTAATTAATTATATACATATATTGATCATGCGGAGTCACCTAGTGCAG | 16200 fluorescence intensity (a.u.)
41 | GGCTTGATTTATTGATTTGTTCTTTAGTACTCCAGTTCAACGGAGTCACCTAGTGCAG | 25700 fluorescence intensity (a.u.)
42 | GCATTTGCTAATGATGGATTAATTAGGCTTAATAGATTCGCGGAGTCACCTAGTGCAG | 11800 fluorescence intensity (a.u.)
43 | TGTCTAATTGGTATCGTGAAGACTCTGAACCATTTCCATCCGGAGTCACCTAGTGCAG | 35200 fluorescence intensity (a.u.)
44 | AATCTCCTAATTATGTATTGCCCAAATCCATTTATTTTCCCGGAGTCACCTAGTGCAG | 7170 fluorescence intensity (a.u.)
45 | ACTATTCTATTATGATGATTAGGCTGTTATTGGTTGAAGTCGGAGTCACCTAGTGCAG | 7170 fluorescence intensity (a.u.)
46 | ATTCGTAACCACTTAATTACCCATTTATCCCCTTCTGATTCGGAGTCACCTAGTGCAG | 10600 fluorescence intensity (a.u.)
47 | CATGATTAATTTTAGGCCGGTCATTGCTCGTGTCCTTGTTCGGAGTCACCTAGTGCAG | 65300 fluorescence intensity (a.u.)
